Experimental data: paper PMC4336329 (PLoS ONE, 2015)
The campaign covered roughly 310,000 compounds. About 14,000 (4.5%) showed an effect of 50% or more. The effect is printed as a negative number. The full list was thinned out, with strong results kept by preference.

Each molecule was assayed against human ether-à-go-go-related gene (hERG) potassium channel (human, UniProt Q12809) (assay: primary screen, population patch clamp on CHO cells stably expressing hERG; higher = less effect of the substance).
Chain of human ether-à-go-go-related gene (hERG) potassium channel (Q12809 whole entry, looked up): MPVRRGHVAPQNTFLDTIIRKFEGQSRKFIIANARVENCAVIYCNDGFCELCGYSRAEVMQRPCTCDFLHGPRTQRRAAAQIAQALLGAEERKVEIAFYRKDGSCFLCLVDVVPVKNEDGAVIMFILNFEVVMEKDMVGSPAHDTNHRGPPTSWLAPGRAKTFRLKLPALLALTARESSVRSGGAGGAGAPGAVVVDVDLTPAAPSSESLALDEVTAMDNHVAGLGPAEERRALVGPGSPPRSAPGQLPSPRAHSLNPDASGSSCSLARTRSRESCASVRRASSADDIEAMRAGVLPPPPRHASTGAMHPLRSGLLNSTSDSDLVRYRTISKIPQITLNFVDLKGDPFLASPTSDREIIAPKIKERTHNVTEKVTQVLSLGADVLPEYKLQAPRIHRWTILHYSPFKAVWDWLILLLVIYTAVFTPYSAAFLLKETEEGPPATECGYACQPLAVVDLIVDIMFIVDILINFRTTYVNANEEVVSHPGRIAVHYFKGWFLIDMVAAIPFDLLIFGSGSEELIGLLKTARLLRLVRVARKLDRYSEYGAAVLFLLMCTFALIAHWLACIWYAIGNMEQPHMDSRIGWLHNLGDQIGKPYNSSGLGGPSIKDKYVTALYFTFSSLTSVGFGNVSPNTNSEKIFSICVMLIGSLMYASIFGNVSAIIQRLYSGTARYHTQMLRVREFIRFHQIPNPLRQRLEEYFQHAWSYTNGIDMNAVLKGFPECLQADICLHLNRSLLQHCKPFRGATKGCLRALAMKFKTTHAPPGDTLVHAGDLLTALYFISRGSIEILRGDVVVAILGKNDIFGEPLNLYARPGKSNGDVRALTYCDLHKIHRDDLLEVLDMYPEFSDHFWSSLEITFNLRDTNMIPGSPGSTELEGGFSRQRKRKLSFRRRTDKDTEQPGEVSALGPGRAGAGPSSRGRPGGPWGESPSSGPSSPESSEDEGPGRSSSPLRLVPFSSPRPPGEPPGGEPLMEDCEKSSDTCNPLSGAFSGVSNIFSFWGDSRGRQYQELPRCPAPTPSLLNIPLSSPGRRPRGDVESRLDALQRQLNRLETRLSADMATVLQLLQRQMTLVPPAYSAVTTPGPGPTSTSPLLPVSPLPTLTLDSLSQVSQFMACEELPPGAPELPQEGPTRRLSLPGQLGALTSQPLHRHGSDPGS
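Note: peak tail current of the secondary pulse compared with the same well before compound.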

Row | SMILES | hERG current change (%, negative = inhibition) at 10uM [%]
1 | Cc1occc1C(=O)N1CCN(Cc2ccccc2)CC1 | -1.16
2 | O=C(C1CC(=O)N(c2ccc(Cl)cc2)C1)N1CCN(Cc2ccc3c(c2)OCO3)CC1 (centres unmarked) | -67.7
3 | COc1ccc(-c2csc(N)n2)cc1 | -6.71
4 | N#C/C(=C/c1ccc(N2CCCC2)c([N+](=O)[O-])c1)c1nc2ccccc2[nH]1 | -3.43
5 | O=C(c1ccccc1)c1c2c(cc3sc4ccccc4[n+]13)-c1cccc3cccc-2c13.[Br-] | -76.8
6 | CCOc1ccc(CN(C)CC(=O)NCc2ccccc2)cc1 | -76.1
7 | CCOC(=O)[C@@H]1[C@H]2COc3cc(OC)ccc3[C@@H]2N2C(=O)N(c3ccc(C(F)(F)F)cc3)C(=O)[C@]12C | 15.1
8 | CN(C)c1oc(/C=C/c2ccccc2)nc1C#N | 8.93
9 | CC(C)COc1ccc(C(=O)CCN2CCCCC2)cc1.Cl | -41.4
10 | CCOC(=O)C1CCCN(c2cc(=O)n(-c3ccccc3Cl)c(=O)[nH]2)C1 (centres unmarked) | 9.43
11 | CCOC(=O)Cn1c(=O)oc2cc(S(=O)(=O)N3CCn4c3nc3ccccc34)ccc21 | -56.3
12 | CCOc1ccc(NS(=O)(=O)c2ccc(OC)c(NC(=O)c3ccc4c(c3)OCCO4)c2)cc1 | -2.7
13 | C/C(=N\O)c1ccc2c3ccccc3n(C)c2c1 | 25.3
14 | COc1cccc(NC(=O)C(c2ccccc2)N2CCN(CC(=O)N3CCOCC3)CC2)c1 (centres unmarked) | -36.8
15 | Fc1ccc(Cn2nnnc2C(c2ccc(Cl)cc2)N2CC=C(c3ccc(F)cc3)CC2)cc1 (centres unmarked) | 10.1
16 | Cc1ccc(-c2cc(C(=O)N3CCOCC3)c3ccccc3n2)cc1 | -3.91
17 | CSc1ccc(S(=O)(=O)N2CCC(C(=O)Nc3ccccc3C(F)(F)F)CC2)cc1 | 7.69
18 | O=C(Nc1ccnn1C1CCN(Cc2cc(Cl)ccc2O)CC1)c1cccnc1 | -9.31
19 | Cc1ccc(C(=O)NC(=S)Nc2ccc(N3CCOCC3)cc2)cc1C | -7.53

Row | SMILES | hERG current change (%, negative = inhibition) at 10uM [%]
20 | COc1ccc(CNC(=O)CN2CCN(c3ccc(F)cc3)CC2)cc1 | -39.1
21 | O=C(c1cc(COc2ccc(F)cc2F)on1)N1CCOCC1 | 17.7
22 | Cc1ccc(NC(=O)c2ccc(-n3cncn3)c([N+](=O)[O-])c2)cc1F | -18.1
23 | O=C(NC1CCCC1)C(c1cccs1)N(C(=O)c1ccco1)c1ccc2c(c1)OCO2 (centres unmarked) | -33.5
24 | Br.N=c1n(CC(=O)c2cccc([N+](=O)[O-])c2)c2ccccc2n1Cc1ccccc1 | -17.9
25 | NCCSc1c(-c2ccccc2)[nH]c2ccccc12 | -12.1
26 | Cc1ccc(C)c(NC(=O)CN(C)S(=O)(=O)c2ccc(F)cc2)c1 | 3.47
27 | CC(=O)N1CCN(c2nc3ccc(Br)cc3s2)CC1 | -49.4
28 | Cc1ccccc1-n1ncc(C(C)NC(=O)c2ccccc2)c1C (centres unmarked) | -4.33
29 | CCC(C)Sc1cc(-c2nc3ccc(C)cn3c2NCc2ccccc2)ccc1OC.O=C(O)C(F)(F)F (centres unmarked) | -1.12
30 | Cc1cc(C)cc(NC(=S)N2CCC(N(C)CC3CCCO3)CC2)c1 (centres unmarked) | -52
31 | COc1ccccc1-n1c(-c2ccccc2)c[n+]2c1CCc1ccccc1-2.[Br-] | -74.1
32 | O=C(CNC(=O)c1ccc(Cl)cc1)c1ccccc1 | -9.6
33 | O=C(Nc1ccccc1C(=O)N1CCCC1)c1cccc(S(=O)(=O)N2CCCCC2)c1 | -12.1
34 | CCOC(=O)N1CCN(CCC(=O)Nc2ccc(C)cc2)CC1 | 4.65
35 | COc1ccccc1NC(=O)C(=O)N(c1cccnc1)C(C(=O)NC(C)(C)C)c1ccccc1 (centres unmarked) | 18.7
36 | COc1cnc(-c2ccccn2)nc1N(C)C | -1.39
37 | O=C1OCCC1Sc1nnc(-c2cccs2)n1Cc1ccccc1 (centres unmarked) | -29.5
38 | COc1ccc2c(c1OC)C(=O)N(c1ccc(O)cc1)C2 | 13.5

Row | SMILES | hERG current change (%, negative = inhibition) at 10uM [%]
39 | Cc1ccc(S(=O)(=O)N2CCN(S(C)(=O)=O)C2c2ccccc2)cc1 (centres unmarked) | -37.2
40 | O=C(NC(c1ccccc1)C(Cl)(Cl)Cl)c1ccccc1 (centres unmarked) | -11.3
41 | Cn1c2c(c(=O)n(C)c1=O)CN(CC1CCCO1)CN2 (centres unmarked) | 9.87
42 | COc1cc2cc(CN(CCN3CCOCC3)C(=O)Nc3ccc(F)cc3)c(=O)[nH]c2cc1OC | -28.6
43 | Cc1cc(C)c(C)c(OCCCCN2CCCCC2)c1 | -52.5
44 | CC(C)CCN1CCN(Cc2cccn2-c2ccccn2)CC1CCO (centres unmarked) | -75.5
45 | Cc1ccc(-c2cn(-c3ccccc3)c3[n+]2CCCS3)cc1.[Br-] | -29.1
46 | Cc1ccc(C(=O)NC2CCN(Cc3ccccc3)CC2)cc1S(=O)(=O)N1CCOCC1 | -30.2
47 | Cc1ccccc1S(=O)(=O)Cc1ccc(C(=O)N2CCN(c3ccccc3F)CC2)o1 | -40.7
48 | COc1ccc(CNC2CCCc3ccccc32)cc1OC.O=C(O)C(=O)O (centres unmarked) | -25.3
49 | C#Cc1ccc([C@@H]2C=C(C(=O)N3CCN(Cc4ccccc4)CC3)O[C@H](OCCCCO)C2)cc1 | -56
50 | COc1cc(C)c(CN2CCC(n3nccc3NC(=O)C3CC3)CC2)cc1C | -52.7
51 | Cc1cccc(-c2nc(CN3CCN(Cc4cccc(F)c4)CC3)c(C)o2)c1 | -47
52 | COc1cccc(NC(=O)CCc2nc(-c3ccccc3F)no2)c1 | -0.885
53 | COCCN(Cc1cc2cc(C)ccc2[nH]c1=O)S(=O)(=O)c1ccc(Cl)cc1 | 16.4
54 | CCOC(=O)CCNC(=O)N1CCCC(CCC(=O)N(C)CCc2ccccn2)C1 (centres unmarked) | -52.3
55 | CCCCCCCCCCOC(=O)Cn1c(COc2ccccc2C)[n+](C)c2ccccc21.[Cl-] | -72.5
56 | NNC(=O)c1ccc(Oc2cc(Cl)cc(Cl)c2)o1 | 1.1
